Tgondii IFNg: T. gondii growth inhibition with IFN-gamma, primary screen, cell-based | Toxoplasma gondii growth in IFN-gamma-treated host cells; hits give low values | activity change, negative = inhibition, % (concentration not given with the values) | 69,000 compounds, 3.8% hits; in the data active means activity change below about -70%, passing the limit was not always enough;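 further: host cells are HeLa cells infected with Toxoplasma gondii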
Hits are given with their value; – = inactive. Only a selection was taken, and hits are over-represented in it overall.

SMILES	Tgondii IFNg
Cc1nc(-n2cnnc2)ccc1-c1ccc2c(c1)OCO2	-97
CCCN1CCC2(CC1)CC(Nc1ncccn1)CO2 (centres undefined)	–
CC(C)Nc1ncnc2c1cnn2-c1ccc(Cl)cc1	-73
Cc1cccc(CN(C(=O)CCNS(C)(=O)=O)C(C)C)c1	–
Fc1cccc(-c2nnn3c2COC(CNCc2nccs2)C3)c1 (centres undefined)	–
O=C1OCC2(CCN(c3nccc(C4CCCC4)n3)CC2)O1	–
CN1CC(=O)N(c2ccsc2)CC12CCN(CC(=O)O)C2 (centres undefined)	–
COc1ccc(S(=O)(=O)Nc2ccc3c(c2)C(=O)N([C@@H](C)CO)C[C@@H](C)[C@H](CN(C)Cc2ccc(C(F)(F)F)cc2)OCCCC[C@H](C)O3)cc1	-90.3
O=C1C(Cc2c[nH]c3ccccc23)N=C2c3ccccc3N=C(SCc3ccccc3Cl)N12 (centres undefined)	–
O=C(Nc1csc(Cc2c(Cl)cccc2Cl)n1)NN1CCOCC1	–
CCCC(=O)N1CCc2c([nH]c3ccccc23)C1c1ccc(C)cc1 (centres undefined)	–
CC1CCN(C(=O)c2cc3cccnc3n(Cc3ccc(F)cc3)c2=O)CC1	–
O=C1c2ccc3c4c(ccc(c24)C(=O)N1Cc1ccco1)C(=O)N(Cc1ccco1)C3=O	–
Cc1cc2ccccc2n1CCC(=O)NCCN(C)S(C)(=O)=O	–
C=CCn1c(SCC(O)Cn2c3ccccc3c3ccccc32)nnc1-c1ccco1 (centres undefined)	–
COc1cccc(CC2(CO)CCN(c3ncccn3)CC2)c1	–
CN1CC(=O)N(c2cccc(F)c2)CC12CCN(C(=O)c1cccs1)C2 (centres undefined)	–
COc1ccccc1NC(=O)N1CCc2nc(CNC(=O)C3CCC3)n(C)c2C1	–
CCN1c2cc(C)ccc2-n2cccc2C12CCN(S(=O)(=O)c1cc(OC)ccc1OC)CC2	-102.7
CCCCN(C)C(=O)c1ccc(-c2nc(CN3CCN(c4ccccc4)CC3)c(C)o2)cc1	–
COc1cccc(N(Cc2nc(-c3cccc(Cl)c3)oc2C)S(=O)(=O)c2ccccc2)c1	–
COc1cc(C(=O)NCCc2sc(-c3ccccc3)nc2C)cc(OC)c1OC	–
Cc1cnc(N)c(C(=O)C2CCN(C(=O)c3cnc(C)nc3C)CC2)c1	–
Cc1nc(-c2ccc(F)cc2)sc1CCNC(=O)c1ccc(F)c(F)c1	–
OC(Cn1c(=NC2CCCCC2)sc2ccccc21)c1ccccc1 (centres undefined)	-72.0
SMILES	Tgondii IFNg
CCCn1c(=O)cc(N2CCN(C(=O)CC)CC2)c2cc(C)ccc21	-76
CC(=O)Nc1sc2c(c1C#N)CCc1ccccc1-2	-90
Cc1ccc(NC(=O)Cn2c(=O)cc(C(=O)N3CCCCC3)c3ccccc32)cc1	–
C[C@H](CO)N1C[C@H](C)[C@H](CN(C)Cc2ccc(Cl)c(Cl)c2)Oc2ccc(NC(=O)C3CCCCC3)cc2CC1=O	–
OC1(C(F)(F)F)CC(c2ccncc2)=NN1 (centres undefined)	–
CN1C(=O)CCC2C1CCN2C(=O)c1ccc2[nH]ccc2c1 (centres undefined)	-97
FC(F)(F)c1ccc(-c2noc(/C=C/c3ccccc3)n2)cc1	–
Cc1ccc(-c2coc(-c3ccc(NC(=O)Nc4ccc(F)cc4F)cc3)n2)cc1	–
Cc1ccc(NC(=O)C(=O)NCCc2csc(-c3ccc(C)cc3)n2)cc1	–
CCc1ccccc1NC(=O)C(=O)NCCc1sc(-c2ccc(C)cc2)nc1C	–
Cc1cnn(Cc2nc(-c3ccc(NC(=O)COc4ccccc4)cc3)oc2C)c1	–
CS(=O)(=O)N1CCc2onc(Cn3cccc3)c2C1	–
O=C(NC1CCCCCC1)C1CC(=O)N(CCc2c[nH]c3ccc(Cl)cc23)C1 (centres undefined)	–
CC(C)(C)c1ccc(-n2c(CN)n[nH]c2=O)cc1	–
C[C@H](CO)N1C[C@H](C)[C@H](CN(C)S(=O)(=O)c2ccc([N+](=O)[O-])cc2)OCc2ccccc2-c2c(n(C)c3ccccc23)C1=O	-72
O=C(O)c1cccc(CC2CCN(C(=O)Cc3cccnc3)CC2)c1	–
CCOc1ccc(C2c3[nH]c4ccccc4c3CCN2C(=O)c2ccncc2)cc1 (centres undefined)	–
CC(=O)N(C)Cc1cc(C2CCC(CN(C)CC3=CCCOC3)CC2)nn1C (centres undefined)	–
CCCCCOc1ccc(C(O)C(CN2CCCC2)c2ccccc2)cc1 (centres undefined)	-91
COc1ccccc1C(=O)NCCc1sc(-c2ccc(F)cc2)nc1C	-107
C=CCC(=O)Nc1c(C)cnn1C(CC)CC	–
CN1C(=O)C(CCC(=O)O)c2ccccc21 (centres undefined)	–
Cc1cccc(CN2CCn3cc(CNC(=O)CC4CC4)nc3C2)n1	–
COc1ccc(C2(C(=O)NCCC3CCCN(C)C3)CC2)cc1 (centres undefined)	–
O=C(Nc1ccccc1I)c1c(O)c2ccccc2[nH]c1=O	–
SMILES	Tgondii IFNg
CSc1ccc(CC2(CCC(=O)N[C@@H]3CCCC[C@H]3c3ccccc3)CCC(=O)N2)cc1 (some centres undefined)	–
CS(=O)(=O)N1CC[C@@H]2[C@H]1CCN2c1ccccn1	–
Cc1c(-c2ccccc2)n[nH]c1C(=O)N1CCC(c2ccccc2C(=O)O)C1 (centres undefined)	–
N#Cc1cnc(Sc2nnc(-c3ccc(Cl)cc3)n2Cc2ccccc2)nc1N	–
Nc1nc(Cl)nc2c1ncn2[C@@H]1O[C@H](CO)[C@@H](O)[C@H]1O	–
C=CCn1c(=O)c(C(=O)Nc2cc(C)cc(C)c2)c(O)c2ccccc21	–
O=C(NCc1cccs1)c1nc(N2CCOCC2)c2ccccc2n1	–
Cc1[nH]n2c(=O)cc(CSc3nnnn3-c3ccccc3)nc2c1-c1ccc(F)cc1	-93
CCN1c2cc(C)ccc2-n2cccc2C12CCN(S(=O)(=O)c1c(C)noc1C)CC2	–
FC(F)(F)COc1nc(N2CCOCC2)nc(N2CCN(c3ccccc3)CC2)n1	–
Cc1cccc(S(=O)(=O)N2CCc3nc(-c4ccccc4)sc3C2)c1	–
CO[C@@H]1CN(C)C(=O)c2cc(NC(=O)c3nc4ccccc4s3)ccc2OC[C@@H](C)NC[C@@H]1C	–
O=C(c1ccc(-c2ccccc2)[nH]1)N1CCC(O)(CO)CC1	–
COc1cc2c(cc1CN1CCCCC1CN1CCOCC1)OCO2 (centres undefined)	–
CC(=O)N1CCc2ncc(CNC(=O)CC3CC3)n2CC1	–
CN1[C@H]2CC[C@@H]1CN(C(=O)c1ccccc1N1CCS(=O)(=O)CC1)CC2	–
O=C(Cn1nnc2ccccc2c1=O)NCCOCCn1c(=O)oc2ccccc21	–
CN1CC2(CCCN(Cc3ccc(-c4ccc(Cl)cc4)o3)CC2)OC1=O (centres undefined)	–
CCN1CCC2(CC1)OC(=O)C(C)=C2C(=O)NCc1ccc(C)cc1	–
CCN1c2cc(C)ccc2-n2cccc2C12CCN(C(=O)Nc1ccc(F)cc1)CC2	-96
CCN(CC)S(=O)(=O)c1ccc2oc3ccc(S(=O)(=O)N(CC)CC)cc3c2c1	–
